An excerpt weighted towards active compounds, which were near 19% of everything screened.
TDP1 cell noCPT = qHTS for Inhibitors of human tyrosyl-DNA phosphodiesterase 1 (TDP1): qHTS in cells in absence of CPT. DT40 Tdp1-/- hTDP1 cells, no CPT, ATP luminescence, 48 h. Potency, µM (doses to about 46.2 µM), for the others: top-dose activity change, negative = growth inhibition, usual class: inhibitors. hit rate 15% among 420,000. AID 686978, 2013; also: potency is read from the fitted curve at half-maximal effect; nearly all actives have a fitted effect of over 55% in size
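Camptothecin absent (DMSO only). Human TDP1-complemented DT40 knockout cells, 400 cells/well, 37 °C for minimum 48 hr; ATP measured via CellTiter-Glo, 30 min dark incubation, luminescence.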
TDP1 cell CPT = growth inhibition of DT40 Tdp1-/-;hTDP1 cells with camptothecin (screen for TDP1 inhibitors); chicken DT40 Tdp1-/-;hTDP1 cells + 20 nM CPT, ATP luminescence, 48 h; Potency, µM (titrated, usually from 46.2 µM), without a hit: at the top dose activity change, negative = growth inhibition, hits mostly inhibitors; hit rate 12% among 420,000; AID 686979; also: potency is read from the fitted curve at half-maximal effect; nearly all actives have a fitted effect of over 55% in size
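Cell growth measured by CellTiter-Glo luminescence after a minimum 48 h, 37 C compound exposure with 20 nM CPT in Tdp1-knockout DT40 cells stably expressing hTDP1, seeded 400/well; qHTS titration format.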
IL-1B inflam inh = blocks inflammasome-driven IL-1 beta release | activity change, % at 57.5 µM | hit rate 4.7% among 360,000 | AID 743279 | THP-1 LPS/ATP IL-1B secretion, AlphaLISA, 16 h; hits give low values; in the data active = activity change below about -50%; inconclusive = mostly about -30% to -49%
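THP-1 cells pretreated 1 hr with compounds (up to 57.5 uM final), then stimulated with LPS (250 ng/mL final) plus ATP (1.25 mM final); secreted IL-1B measured by AlphaLISA after 16 hr, decreased signal indicating inhibition.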
HT1080 IDH1KD tx = kills HT-1080 cells with IDH1 knockdown. Potency, µM (titrated, usually from 46.1 µM), for the others: at the top dose activity, negative = toxicity, actives largely listed as cytotoxic. HT-1080 IDH1 knockdown viability, ATP luminescence, 48 h. hit rate 2% among 360,000;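 also: potency is read from the fitted curve at half-maximal effect; 0% = DMSO wells and -100% = cell-free medium wells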
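Luminescent ATP read-out (CellTiter-Glo, 10 min at room temperature) after 48 h compound exposure at 37 °C gave viability of IDH1-knockdown HT-1080 cells. Activity was normalised to DMSO and cell-free wells, then fitted as concentration-response curves.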
HT1080-NT tox = kills 2HG-producing HT-1080-NT fibrosarcoma cells; hit rate 1.6% among 360,000; HT-1080-NT fibrosarcoma viability, CellTiter-Glo ATP luminescence, 48 h; AID 686970; Potency, µM (doses to about 46.1 µM), without a hit: at the top dose activity, negative = less viability, most hits filed as cytotoxic;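 also: NT is the 2HG producing partner of a matched IDH1 knockdown line; potency is read from the fitted curve at half-maximal effect; 0% = DMSO-treated cells and -100% = media-only wells without cells; nearly all actives have a fitted effect of over 55% in size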
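Fibrosarcoma NT cells, 750 per well in 5% FBS RPMI, were exposed to compound for 48 hours. Viability: CellTiter-Glo luminescence.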
Active calls of the source: *; ? = inconclusive; . = no result given; [ ] = dose if it differs, or a comment. Unless noted, calls follow the shape of the dose curve; as a rule, active = well fitted curve in the direction sought with a large enough effect; inconclusive = small, poorly fitted or top-dose-only effect, or another doubt; inactive = no such curve, though single readings can be large; an effect the other way counts as inactive or inconclusive. Unless noted, % is scaled to controls: 0 for no effect and ±100 for the full control effect.

SMILES	TDP1 cell noCPT	TDP1 cell CPT	IL-1B inflam inh	HT1080 IDH1KD tx	HT1080-NT tox
c1ccc(CCn2c(C3CC3)nc3ccccc32)cc1	26µM*	?	8	3%	?
Cn1ccnc1C1CCCCN1C(=O)c1cc(COc2ccc(F)cc2F)on1 (centres undefined)	13µM*	?	-1	6%	4%
COc1ccc(-c2ccc(CN3C(C(C)C)C(=O)N(Cc4cn(CCC5OCCO5)nn4)CCS3(=O)=O)cc2)cc1OC (centres undefined)	-9%	-36%	-3	-5%	-1%
CC1=Nc2cc(C(=O)NCCN3CCOCC3)ccc2Sc2c(C)ccc(C)c21	13µM*	16µM*	3	?	?
CC1(C(=O)N2CCC(CC3CC(c4cccc(Br)c4)=NO3)(C(=O)NCC3CCCCC3)CC2)CC1 (centres undefined)	18µM*	18µM*	?	?	-12%
Fc1cccc(/C=N/Nc2cc(N3CCOCC3)ncn2)c1	-10%	-4%	-53*	1%	7%
O=C(CCC1CCCC1)NNC(=O)c1cccc(Cl)c1	-1%	-7%	-11	-1%	0%
CC(C)(C)OC(=O)C(Cl)(C(=O)OC(C)(C)C)c1ccc2nnnn2n1	?	?	-79*	18µM*	?
Cc1ccc(NC(=O)c2cc(=O)c3ccccc3o2)cc1S(=O)(=O)N1CCOCC1	12µM*	18µM*	0	-6%	-17%
COc1cc2cc[n+]3cc4c(OC)c(OC)ccc4cc3c2cc1OC	2.9µM*	2.3µM*	.	.	.
COc1ccc(N2CCN(Cc3cc(=O)oc4cc(C)c(Cl)cc34)CC2)cc1	-23%	?	0	11%	4%
CCOC(=O)c1ccc(N2Cc3ccccc3C2=NC(=O)c2cccs2)cc1	?	18µM*	61	-7%	-3%
CC(C)(C)C(=O)Nc1cccc2[nH]ncc12	-6%	-1%	1	20%	1%
Cc1ccc(/C=N/NC(=O)Cn2nc(C)c([N+](=O)[O-])c2C)o1	-13%	-5%	3	-1%	-6%
CN(C)CCN(C(=O)c1ccc(Br)s1)c1nc2cc3c(cc2s1)OCCO3	-17%	7%	8	-1%	-2%
Nc1nc(=S)c2ncn(C3OC(CO)C(O)C3O)c2[nH]1 (centres undefined)	8.2µM*	4.1µM*	14	21µM*	15µM*
FC(F)(F)c1cccc(Cc2noc(CN(Cc3ccccn3)CC3CCCO3)n2)c1 (centres undefined)	21µM*	21µM*	4	6%	2%
CCc1ccc(Nc2nnc(SCC(=O)N(C)CC(=O)Nc3ccccc3CC)s2)cc1	15µM*	18µM*	-19	9%	16%
O=C(NCCCN1CCCC1=O)c1ccc(Cl)c(NS(=O)(=O)c2ccc(F)cc2)c1	-14%	-5%	-3	15%	3%
Cc1cccc(NC(=O)C2CCCN(S(=O)(=O)c3cccc4nsnc34)C2)c1 (centres undefined)	?	?	0	-19%	0%
O=C(O)COCC(=O)N1CCc2c([nH]c3ccccc23)C1C(F)(F)F (centres undefined)	18%	-5%	-6	3%	1%
Cc1ccc(-n2ncc3c(=O)n(CC(=O)N4CCCc5ccccc54)cnc32)cc1C	16µM*	?	-24	-10%	-1%
Cc1cccc(/C=N/NC(=O)c2cccc(NC(=O)c3ccccc3)c2)n1	-13%	-1%	32	-3%	-14%
Cc1ccccc1CC(=O)Nc1cccc(S(=O)(=O)N2CCCC2)c1	11%	-8%	0	8%	11%
CCN(CC)C(=O)Oc1ccc(Cl)c2cccnc12	-11%	4%	-4	0%	1%
SMILES	TDP1 cell noCPT	TDP1 cell CPT	IL-1B inflam inh	HT1080 IDH1KD tx	HT1080-NT tox
O=C(CSc1nnc(-c2ccc(Cl)cc2)n1-c1ccc(Cl)cc1)N/N=C/c1ccco1	?	21µM*	0	?	?
COc1ccc(N(C(=O)COc2c(C)cccc2C)S(=O)(=O)c2ccc(Cl)cc2)cc1	?	23µM*	.	.	.
COc1cc(C(=O)Nc2nnc(S(=O)(=O)N3CCCCCC3)s2)cc(OC)c1OC	-3%	-2%	-8	-24%	-19%
O=C1C(Nc2ccccc2)=CC(c2ccc(Br)cc2)N1c1ccccc1 (centres undefined)	-23%	?	.	.	.
COc1cc2cc(C)c(Br)c(OC)c2cc1OC	?	?	-27	-14%	-4%
COCCN(C(=O)COc1ccc(Cl)cc1)c1nnc(-c2cccnc2)s1	8%	8%	23	9%	0%
Cc1ccc(C(=O)NC(N(C)C)C(Cl)(Cl)Cl)cc1 (centres undefined)	-6%	-4%	-3	-1%	-2%
O=C(CNC(=O)c1ccc(Br)o1)Nc1cccc(-c2cnc3ccccc3n2)c1	7.3µM*	?	90	?	?
CN(Cc1cnn(-c2ccccc2)c1)C(=O)c1cccc(S(=O)(=O)N(C)c2ccccc2)c1	16µM*	18µM*	-23	-19%	-18%
O=C(c1ccc(Cl)cc1)C1CCN(CC(=O)N2CCCCC2)CC1	?	?	21	-11%	-17%
COc1ccc2nc(-c3ccccc3)cc(C(=O)N3CCC3)c2c1	16µM*	23µM*	-18	-8%	-1%
COCOCCn1cc(CN2CCS(=O)(=O)N(Cc3ccc(-c4ccc(F)cc4)cc3)C(CC(C)C)C2=O)nn1 (centres undefined)	15µM*	26µM*	-18	?	?
COc1ccc(NC(=O)C2CCCN(C(=O)c3ccc(Cl)cc3)C2)cc1Cl (centres undefined)	18µM*	21µM*	?	-2%	-3%
O=C(c1ccc2c(=O)n(-c3ccccc3)c(=S)[nH]c2c1)N1CCCCC1	6.5µM*	6.5µM*	11	-27%	-27%
COc1ccc(CNc2ccccc2SC)cc1OC	?	?	-5	-2%	-27%
CCS(=O)(=O)Nc1ccc(C2=NN(C(=O)c3ccco3)C(c3ccc(C)cc3)C2)cc1 (centres undefined)	20µM*	?	-10	?	?
C=CCc1cccc(/C=N/NC(=O)c2ccc3nc[nH]c3c2)c1O	5.8µM*	9.2µM*	236	?	?
Cc1ccc(-c2nnc(Nc3ccc(C(=O)N(C)C)cc3)c3ccccc23)cc1S(=O)(=O)NCC1CCCO1 (centres undefined)	23µM*	15µM*	-23	-8%	-4%
CCCCc1cc(=O)oc2cc(C)cc(OCC(=O)N3CCC(C(=O)O)(c4ccccc4)CC3)c12	-21%	3%	0	-7%	-9%
CN(C)c1ccc(/C=C/c2ccnc3ccc(Cl)cc23)cc1	13µM*	?	.	.	.
CCNc1ncc2nc(-c3ccccc3)c(=O)n(C)c2n1	1%	-1%	.	.	.
